4 compounds from PubChem BioAssay (NCATS) can be followed below.

Results filed as inconclusive are left out. The source made the active and inactive calls. Unless noted, the call rests on the fitted dose curve; in most records, active means well fitted curve in the direction sought with a large enough effect; inconclusive means small, poorly fitted or top-dose-only effect, or another doubt; inactive means no such curve, though single readings can be large; an effect the other way counts as inactive or inconclusive.

Test [1] has as its target Thyrotropin receptor (Homo sapiens) (UniProt P16473). As to the kind of experiment: qHTS Assay for Antagonists of the Thyroid Stimulating Hormone Receptor (AID 488980). Further: series mostly up to about 58 µM; 0% is about no effect. In short, it runs like this:
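TSHR-transfected HEK293 cells (2000/well) in HEPES-buffered HBSS with 70 uM RO 20-1724 were stimulated with 4 nM TSH (EC80, final) in the presence of compound. cAMP was measured by HTRF competition after lysis and 30 min at RT.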
A general note: qHTS replaces the single test concentration by a dilution series.

Test [2] deals with D(1A) dopamine receptor (Homo sapiens) (UniProt P21728). As to the kind of experiment: HTS Assay for Allosteric Agonists of the Human D1 Dopamine Receptor: Primary Screen for Agonists (AID 488981). Further: 0% is about no effect. In short, it runs like this: (§1)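 Calcium flux in an inducible, force-coupled HEK293 Trex D1 line (overnight at 30 C): agonist mode is the 180 s kinetic read after compound; potentiator mode is the following 180 s read after dopamine at EC20.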

For test [3] the target is unchanged. In words: HTS Assay for Allosteric Agonists of the Human D1 Dopamine Receptor: Primary Screen for Potentiators (AID 488982). Further: 0% is about no effect. In short, it runs like this:
as §1

Test [4] has the same target. In words: HTS Assay for Allosteric Agonists of the Human D1 Dopamine Receptor: Primary Screen for Antagonists (AID 488983).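 Further: calcium flux response to an EC80 dopamine challenge measured with no-wash dye; on the % scale 0 is the no-effect control and ±100 the full control effect; nearly all actives have a fitted effect of over 65% in size.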 In short, it runs like this: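 Kinetic fluorescence at 1 cycle/sec tracked intracellular calcium in force-coupled, tetracycline-inducible HEK293 T-REx D1 cells. Loss of response to an EC80 dopamine dose, given 180 s after compound, marked antagonists.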

Test [5] can be described thus: Validation screen for small molecules that induce genotoxicity in human embryonic kidney (HEK293T) cells expressing luciferase-tagged ELG1 (AID 493106). Further: 0% is about no effect. The procedure, abridged: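 Cells were dispensed at 2,000 per well, then 23 nL compound or DMSO was pinned in. After 16 hr at 37 °C and 5% CO2, ONE-Glo reagent was added. Luciferase activity was measured following 30 min at room temperature.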

Test [6] concerns the target Thyrotropin-releasing hormone receptor (Homo sapiens) (UniProt P34981). As to the kind of experiment: qHTS for Small Molecule Agonists and Allosteric Enhancers of Human TRH Receptor: Validation Screen for Agonists (AID 493127;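 active means calcium activation more than 3 SD above the typical response in the agonist read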;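 further: intracellular calcium rise by fluo-8 fluorescence before TRH EC20 addition; 0% is about no effect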). Conditions: TRH receptor agonist cell assay; at 2 µM; stronger effect = higher value. In short, it runs like this:
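Compounds are added by online pintool to dye-loaded TRHR cells while fluorescence is recorded every second. A rise in calcium signal during the agonist read marks activation; a later 10 nM TRH addition (EC20) serves the separate enhancer mode.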

Test [7] can be described thus: Nrf2 qHTS screen for inhibitors: Validation (AID 493153; active means well fitted inhibition curve with a large enough effect in the main read-out, with a control signal flat, not every such curve was filed as active). The following applies: Potency: luciferase luminescence; viability change: measured here: cytotoxicity max response. In short, it runs like this:
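A549 ARE_Fluc, 5% FBS OPTI-MEM; cpd titration, 18-24 h, 37°C/5% CO2. Read 1: CellTiter-Fluor (Ex 405/Em 525), cytotox. Read 2: luciferase lum, Nrf2 activity.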

For test [8], the target named is Galactokinase (Homo sapiens) (UniProt P51570). In words: qHTS Validation Assay for Inhibitors of Human Galactokinase (GALK) (AID 493189). Further: 0% is about no effect. The procedure, abridged: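 GALK (5 nM) with 35 uM ATP and 100 uM galactose in HEPES pH 8.0 with MgCl2, NaCl, DTT and BSA. Reaction ran 1 h at room temperature. Residual ATP read by Kinase-Glo Plus luminescence.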
Test [9] is described as follows: Validation screen for small molecules that induce DNA re-replication in SW480 colon adenocarcinoma cells (AID 504364). Further: potency means the concentration at half of the fitted maximal effect. The procedure, abridged: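 Image-based qHTS: compounds were incubated with SW480 cells for 48 hr, nuclei stained with Hoechst, and per-nucleus fluorescence intensity scanned to flag cells with excess DNA content.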
In test [10] the target is Peptidyl-prolyl cis-trans isomerase NIMA-interacting 1 (Homo sapiens) (UniProt Q13526). In words: qHTS Validation Assay to Find Inhibitors of Pin1 (AID 504536; active means well fitted inhibition curve with a large enough effect in the polarisation, with a control signal flat, not every such curve was filed as active; the % refers to the polarisation;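 further: 0% = full Pin1 enzyme wells and -100% = no-enzyme wells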). In short, it runs like this:
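Fluorescence polarization competition: compounds (titration) displace HiFluor-488-labeled Pin1-1b peptide from Pin1 (0.3 uM final) in pH 7.5 HEPES buffer with DTT, 10 min at room temperature; %Activity normalized to no-enzyme wells, curves fitted.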

In test [11] the target is Phosphoglycerate kinase, glycosomal (Trypanosoma brucei brucei) (UniProt P07378). In words: qHTS Validation Assay to Find Inhibitors of Phosphoglycerate Kinase (AID 504547).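 Further: control wells lack PGK and mark full inhibition.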 In short, it runs like this: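 Luminescence end-point (Kinase-Glo Plus, 10 min) after a 60 min room-temperature coupled reaction. GAPDH at 100nM final supplies 1,3-BPG to PGK. Buffer: 100mM TEA pH 7.6, 5mM MgCl2, 0.01% Tween-20. Wells lacking PGK served as controls.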

Test [12] concerns the target Ubiquitin carboxyl-terminal hydrolase 1 (Homo sapiens) (UniProt O94782). In words: Inhibitors of USP1/UAF1: Pilot qHTS (AID 504865).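 Further: rhodamine fluorescence freed from ubiquitin-rhodamine substrate followed over time; top concentration of the series differs between compounds; on the % scale 0 is the no-effect control and ±100 the full control effect; nearly all actives have a fitted effect of over 35% in size.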 The procedure, abridged:
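USP1/UAF1 complex at 1 nM preincubated 15 min at room temperature with compound, then Ub-Rho substrate added at 150 nM final. Fluorescence (480/540 nm) read kinetically in 50 mM HEPES pH 7.8, 0.5 mM EDTA, 1 mM TCEP, 0.1 mg/ml BSA, 0.01% Tween-20.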

For test [13], the target named is ATP-dependent 6-phosphofructokinase (Trypanosoma brucei brucei) (UniProt O15648). As to the kind of experiment: qHTS Assay to Find Inhibitors of T. brucei phosphofructokinase: hit validation (AID 492961).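 Further: luminescence reports ADP formed as PFK phosphorylates fructose-6-phosphate with ATP; series mostly up to about 51 µM; on the % scale 0 is the no-effect control and ±100 the full control effect.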 The procedure, abridged:
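ADP-Glo luminescence read-out of ADP formed by 1.25 nM PFK from 0.1 mM ATP and 0.5 mM F6P (TEA pH 8.0, 45 min, RT). Compounds titrated; activity normalized to no-enzyme and full-enzyme controls.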

Test [14] has as its target ATPase family AAA domain-containing protein 5 (Homo sapiens) (UniProt Q96QE3). In words: Validation screen for small molecules that inhibit ELG1-dependent DNA repair in human embryonic kidney (HEK293T) cells expressing luciferase-tagged ELG1 (AID 493107).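 Further: cells co-treated with the DNA-damaging agent 5-fluorouridine alongside compound; series mostly up to about 46 µM; on the % scale 0 is the no-effect control and ±100 the full control effect; inhibitors lower the ELG1-luciferase luminescence signal; nearly all actives have a fitted effect of over 70% in size.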 The procedure, abridged: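 Cells are dispensed in 1536-well format, then 5-fluorouridine and compound are pinned in. After a 16 hr incubation at 37 °C and 5% CO2, ONE-Glo is added and luciferase measured on a CCD imager.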

Test [15] is described as follows: Inducers of the Endoplasmic Reticulum Stress Response (ERSR) in human glioma: Validation (AID 504836). Further: 0% is about no effect. In short, it runs like this: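 ERSR induction read as luciferase luminescence (Bright-Glo, 10 min at room temperature) in stably transfected human U87-MG glioma cells exposed to compounds for 16 h, using GRP78 as sensor.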
Test [16] deals with DNA dC->dU-editing enzyme APOBEC-3G (Homo sapiens) (UniProt Q9HC16). In words: qHTS for inhibitors of Vif-A3G interactions: Validation (AID 588379). Further: 0% is about no effect. The procedure, abridged:
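Yellow fluorescence (Ex 488, Em 500-530) of Vif-coexpressing HeLa A3G-eYFP cells, scanned by Acumen cytometer, reports blocked A3G degradation. Cells plated at 700/well overnight at 37 deg C before compound addition, then a further overnight compound incubation at 37 deg C.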

Chain of Ubiquitin carboxyl-terminal hydrolase 1 (Homo sapiens) (O94782 whole entry, looked up): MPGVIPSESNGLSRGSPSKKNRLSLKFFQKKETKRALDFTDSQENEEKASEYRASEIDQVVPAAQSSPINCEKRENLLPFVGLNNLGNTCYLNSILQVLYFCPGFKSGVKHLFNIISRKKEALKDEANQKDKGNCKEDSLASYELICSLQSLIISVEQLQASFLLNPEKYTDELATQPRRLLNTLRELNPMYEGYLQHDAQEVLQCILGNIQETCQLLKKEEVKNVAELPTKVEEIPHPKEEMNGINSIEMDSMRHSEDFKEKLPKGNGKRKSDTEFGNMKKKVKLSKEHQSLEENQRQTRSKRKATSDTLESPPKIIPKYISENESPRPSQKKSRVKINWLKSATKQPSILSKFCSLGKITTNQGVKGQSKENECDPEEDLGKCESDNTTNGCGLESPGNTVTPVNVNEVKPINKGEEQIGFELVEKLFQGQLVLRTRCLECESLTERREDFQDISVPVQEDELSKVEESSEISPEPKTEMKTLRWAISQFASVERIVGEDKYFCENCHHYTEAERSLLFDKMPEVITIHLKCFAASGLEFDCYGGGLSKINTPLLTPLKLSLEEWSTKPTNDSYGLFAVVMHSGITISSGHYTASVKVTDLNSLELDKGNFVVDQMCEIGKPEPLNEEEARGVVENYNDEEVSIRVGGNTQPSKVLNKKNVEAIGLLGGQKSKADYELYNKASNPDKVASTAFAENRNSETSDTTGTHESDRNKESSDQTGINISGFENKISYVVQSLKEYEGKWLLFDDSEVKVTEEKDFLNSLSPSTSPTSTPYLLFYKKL
Chain of D(1A) dopamine receptor (Homo sapiens) (P21728 whole entry, looked up): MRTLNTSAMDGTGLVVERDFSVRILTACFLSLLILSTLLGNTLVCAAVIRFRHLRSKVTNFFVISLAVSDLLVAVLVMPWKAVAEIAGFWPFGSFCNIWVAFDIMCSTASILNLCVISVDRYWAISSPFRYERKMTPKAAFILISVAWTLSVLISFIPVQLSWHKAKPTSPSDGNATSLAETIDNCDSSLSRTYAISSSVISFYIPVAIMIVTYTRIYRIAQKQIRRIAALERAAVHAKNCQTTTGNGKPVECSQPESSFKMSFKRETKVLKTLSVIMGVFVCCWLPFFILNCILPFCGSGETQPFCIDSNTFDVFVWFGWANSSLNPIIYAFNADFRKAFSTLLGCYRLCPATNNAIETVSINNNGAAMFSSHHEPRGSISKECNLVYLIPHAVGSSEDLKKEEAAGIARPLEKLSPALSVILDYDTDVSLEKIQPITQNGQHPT
Chain of Thyrotropin receptor (Homo sapiens) (P16473 whole entry, looked up): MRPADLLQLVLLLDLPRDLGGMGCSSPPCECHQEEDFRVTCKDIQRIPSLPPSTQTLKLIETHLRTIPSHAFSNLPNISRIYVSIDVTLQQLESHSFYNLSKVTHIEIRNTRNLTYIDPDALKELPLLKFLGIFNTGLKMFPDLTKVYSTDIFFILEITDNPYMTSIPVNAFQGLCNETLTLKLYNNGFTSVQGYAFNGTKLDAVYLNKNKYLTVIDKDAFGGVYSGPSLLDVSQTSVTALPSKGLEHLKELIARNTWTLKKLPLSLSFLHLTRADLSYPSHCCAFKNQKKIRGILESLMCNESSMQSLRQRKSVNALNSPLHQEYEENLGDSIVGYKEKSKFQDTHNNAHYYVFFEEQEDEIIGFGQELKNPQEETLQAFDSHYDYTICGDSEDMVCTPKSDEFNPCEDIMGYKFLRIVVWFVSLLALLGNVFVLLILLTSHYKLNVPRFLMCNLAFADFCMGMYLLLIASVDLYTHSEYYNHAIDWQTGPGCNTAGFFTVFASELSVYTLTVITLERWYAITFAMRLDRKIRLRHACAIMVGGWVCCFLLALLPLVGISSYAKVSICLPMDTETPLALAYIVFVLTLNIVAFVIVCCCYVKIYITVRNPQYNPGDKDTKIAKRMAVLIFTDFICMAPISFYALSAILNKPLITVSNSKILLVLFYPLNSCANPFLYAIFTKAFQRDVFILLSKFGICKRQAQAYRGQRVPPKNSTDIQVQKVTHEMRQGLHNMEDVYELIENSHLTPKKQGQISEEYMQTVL
Chain of Galactokinase (Homo sapiens) (P51570 whole entry, looked up): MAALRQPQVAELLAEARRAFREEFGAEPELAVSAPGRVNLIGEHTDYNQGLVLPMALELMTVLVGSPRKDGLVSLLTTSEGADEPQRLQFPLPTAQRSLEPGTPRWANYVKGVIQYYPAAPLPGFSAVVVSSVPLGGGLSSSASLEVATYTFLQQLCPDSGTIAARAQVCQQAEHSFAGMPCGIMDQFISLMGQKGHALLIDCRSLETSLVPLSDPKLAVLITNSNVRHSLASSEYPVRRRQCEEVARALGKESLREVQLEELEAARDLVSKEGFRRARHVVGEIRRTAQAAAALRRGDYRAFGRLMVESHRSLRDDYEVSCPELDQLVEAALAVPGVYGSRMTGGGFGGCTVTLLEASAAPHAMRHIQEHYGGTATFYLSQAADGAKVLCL
Chain of Phosphoglycerate kinase, glycosomal (Trypanosoma brucei brucei) (P07378 whole entry, looked up): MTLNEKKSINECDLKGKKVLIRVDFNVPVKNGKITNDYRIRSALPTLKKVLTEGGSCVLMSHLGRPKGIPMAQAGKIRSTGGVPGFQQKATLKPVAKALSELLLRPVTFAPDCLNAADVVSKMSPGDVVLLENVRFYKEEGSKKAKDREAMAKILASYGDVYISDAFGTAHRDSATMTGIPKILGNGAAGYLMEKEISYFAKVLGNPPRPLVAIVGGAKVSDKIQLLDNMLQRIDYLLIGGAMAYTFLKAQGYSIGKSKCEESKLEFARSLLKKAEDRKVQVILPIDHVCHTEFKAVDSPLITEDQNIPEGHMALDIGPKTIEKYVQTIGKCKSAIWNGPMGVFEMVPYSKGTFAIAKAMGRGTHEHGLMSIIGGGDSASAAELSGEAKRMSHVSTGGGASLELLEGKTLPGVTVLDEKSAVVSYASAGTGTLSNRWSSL
Chain of Peptidyl-prolyl cis-trans isomerase NIMA-interacting 1 (Homo sapiens) (Q13526 whole entry, looked up): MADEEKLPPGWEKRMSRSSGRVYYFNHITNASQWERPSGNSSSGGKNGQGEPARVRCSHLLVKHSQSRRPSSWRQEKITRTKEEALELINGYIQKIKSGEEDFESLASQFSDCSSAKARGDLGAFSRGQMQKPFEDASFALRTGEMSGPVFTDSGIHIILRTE
Chain of Thyrotropin-releasing hormone receptor (Homo sapiens) (P34981 whole entry, looked up): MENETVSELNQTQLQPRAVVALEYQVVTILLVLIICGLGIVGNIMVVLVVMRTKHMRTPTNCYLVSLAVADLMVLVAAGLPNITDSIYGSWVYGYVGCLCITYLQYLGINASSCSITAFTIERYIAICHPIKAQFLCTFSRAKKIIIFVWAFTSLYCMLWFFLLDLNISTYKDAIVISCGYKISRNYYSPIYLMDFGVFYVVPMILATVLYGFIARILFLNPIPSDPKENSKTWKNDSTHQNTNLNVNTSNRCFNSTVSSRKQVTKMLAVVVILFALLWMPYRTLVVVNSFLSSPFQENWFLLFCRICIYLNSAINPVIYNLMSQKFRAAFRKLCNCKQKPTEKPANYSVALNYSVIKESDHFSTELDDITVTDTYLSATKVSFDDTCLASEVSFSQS
Chain of DNA dC->dU-editing enzyme APOBEC-3G (Homo sapiens) (Q9HC16 whole entry, looked up): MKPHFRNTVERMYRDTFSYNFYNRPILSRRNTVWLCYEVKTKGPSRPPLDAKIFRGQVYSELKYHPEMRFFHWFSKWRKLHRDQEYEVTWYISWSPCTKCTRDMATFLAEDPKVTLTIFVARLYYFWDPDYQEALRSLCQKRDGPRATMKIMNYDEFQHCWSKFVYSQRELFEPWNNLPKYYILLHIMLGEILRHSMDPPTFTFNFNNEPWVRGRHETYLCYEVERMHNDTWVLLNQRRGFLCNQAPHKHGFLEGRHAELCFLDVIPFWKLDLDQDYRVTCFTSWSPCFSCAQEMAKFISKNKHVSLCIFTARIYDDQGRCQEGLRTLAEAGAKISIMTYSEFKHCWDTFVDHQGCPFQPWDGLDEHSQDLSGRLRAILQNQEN
Chain of ATP-dependent 6-phosphofructokinase (Trypanosoma brucei brucei) (O15648 whole entry, looked up): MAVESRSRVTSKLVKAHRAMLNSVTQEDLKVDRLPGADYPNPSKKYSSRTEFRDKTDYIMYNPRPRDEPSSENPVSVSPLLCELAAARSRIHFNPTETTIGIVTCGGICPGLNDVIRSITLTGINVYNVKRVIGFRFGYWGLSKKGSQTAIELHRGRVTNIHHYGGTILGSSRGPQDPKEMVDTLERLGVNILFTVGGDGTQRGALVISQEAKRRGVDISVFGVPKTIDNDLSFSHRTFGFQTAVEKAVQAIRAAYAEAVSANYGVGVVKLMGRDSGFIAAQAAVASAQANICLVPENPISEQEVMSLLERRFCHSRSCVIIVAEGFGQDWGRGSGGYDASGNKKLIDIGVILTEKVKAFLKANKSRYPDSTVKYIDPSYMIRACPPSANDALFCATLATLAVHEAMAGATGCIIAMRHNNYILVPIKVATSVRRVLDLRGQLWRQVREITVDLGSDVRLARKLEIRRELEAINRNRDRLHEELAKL

Consider `O=C1NCN(c2ccccc2)C12CCN(CC1COc3ccccc3O1)CC2` (stereo not drawn), for which the compound was classed as inactive in test [1] and in test [8]. For the same compound, the Potency entry in test [2], in test [3], in [4], in test [5], in [7] and in test [9] was “inactive” each time. In addition, the Potency entry in test [10], in [11] and in [12] was “inactive” throughout. Moreover, the activation in [6] was 0.562% (inactive). Moreover, the viability change in [7] worked out at 1.49%.

`CC(=O)[C@H]1CC[C@H]2[C@@H]3CC[C@H]4C[C@](C)(O)CC[C@]4(C)[C@H]3CC[C@]12C`: the Potency result in test [2], in test [3], in [4], in test [5], in test [14] and in test [10] was “inactive” throughout. In addition, the Potency result in test [11] and in test [12] was “inactive” each time. Besides, the result in test [13] and in [15] was inactive.

In the case of `C=C(C)[C@H]1Cc2c(ccc3c2O[C@@H]2COc4cc(OC)c(OC)cc4[C@@H]2C3=O)O1`, the outcome in [1], in test [8], in test [15] and in test [16] was inactive. For the same compound, the Potency entry in [2], in test [3], in test [4], in test [5], in test [10] and in test [11] was “inactive” each time. In addition, the activation in test [6] was 1.25% (inactive). For the same compound, the Potency in [9] was 920 nM (active).

Consider `CC(CCc1ccccc1)NC(C)C(O)c1ccc(O)cc1` (stereo not drawn), for which the compound was classed as inactive in test [1], in test [8] and in test [15]. Further, the Potency result in test [2], in test [3], in test [5], in test [14], in test [7] and in test [9] was “inactive” each time. The Potency entry in test [10], in test [11] and in [12] was “inactive” throughout. In test [7], the viability change is -10.8%.
